Experimental data published in PubChem BioAssay AID1159580 (chemical genetic matrix, 2015).
Several values for one entry are separate records, joined by “and”; a condition that tells them apart may be missing. Identical values can stand only once. The campaign covered roughly 5,500 compounds. About 2,000 (36%) were called active. Another 18% or so got no clear call; they are omitted. Cut-off read from the data, not from the text of the source: active = normalized growth mostly below about 0.91 (no sharp cut-off); inconclusive = no clear call, values can overlap the other calls; inactive = mostly above about 0.92. This is one part of the list.

Assay: chemical genetic growth profiling, strain panel (AID 1159580);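 note: tested at 20 µM; growth read once vehicle control cultures reached saturation at 30 °C; 1 = growth at the plate median or of vehicle wells; lower values mean less growth of the strain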
Conditions: S. cerevisiae deletion strains, growth OD

Measured: normalized growth

CN1CC(CNC(=O)OCc2ccccc2)CC2c3cccc4c3c(cn4C)CC21 (stereo not drawn)
inactive: locus YAL013W, strain DEP1, stronger effect = lower value 1.01 | locus YBR021W, strain FUR4, stronger effect = lower value 1.02 | locus YBR229C, strain ROT2, stronger effect = lower value 1 | locus YCL029C, strain bik1, stronger effect = lower value 0.977 | locus YDL035C, strain GPR1, stronger effect = lower value 1.04 | locus YDL074C, strain BRE1, stronger effect = lower value 0.999 | locus YDL101C, strain DUN1, stronger effect = lower value 0.978 | locus YDL185W, strain tfp1, stronger effect = lower value 0.97 | locus YDL192W, strain arf1, stronger effect = lower value 0.993 | locus YDR101C, strain arx1, stronger effect = lower value 0.995 | locus YDR150W, strain NUM1, stronger effect = lower value 0.994 | locus YDR162C, strain NBP2, stronger effect = lower value 1.02 | locus YDR318W, strain mcm21, stronger effect = lower value 0.985 | locus YDR388W, stronger effect = lower value 0.987 | locus YDR502C, strain sam2, stronger effect = lower value 0.941 | locus YEL061C, strain CIN8, stronger effect = lower value 0.992 | locus YER110C, stronger effect = lower value 0.972 | locus YER155C, strain BEM2, stronger effect = lower value 0.991 | locus YER167W, strain BCK2, stronger effect = lower value 1 | locus YGL078C, strain dbp3, stronger effect = lower value 0.995 | locus YGL086W, strain mad1, stronger effect = lower value 0.982 | locus YGL248W, strain PDE1, stronger effect = lower value 0.989 | locus YGR078C, strain PAC10, stronger effect = lower value 0.995 | locus YGR135W, strain pre9, stronger effect = lower value 0.984 | locus YGR252W, strain gcn5, stronger effect = lower value 1.04 | locus YHR030C, strain SLT2, stronger effect = lower value 0.998 and 0.982 | locus YHR079C, strain IRE1 (second series), stronger effect = lower value 0.965 | locus YHR079C, strain IRE1, stronger effect = lower value 0.972 | locus YHR094C, strain hxt1, stronger effect = lower value 0.988 | locus YHR129C, strain ARP1, stronger effect = lower value 0.999 | locus YHR200W, strain rpn10, stronger effect = lower value 0.985 | locus YIL066C, strain RNR3, stronger effect = lower value 1.01 | locus YIL073C, strain SPO22, stronger effect = lower value 0.911 | locus YIL125W, strain kgd1, stronger effect = lower value 1 | locus YIR030C, strain dcg1, stronger effect = lower value 0.986 | locus YJL095W, strain BCK1, stronger effect = lower value 0.957 and 0.968 | locus YJL134W, strain LCB3, stronger effect = lower value 0.995 | locus YJL168C, strain set2, stronger effect = lower value 1 | locus YJL187C, strain SWE1 (second series), stronger effect = lower value 0.973 | locus YJR043C, strain POL32, stronger effect = lower value 1.07 | locus YJR066W, strain TOR1, stronger effect = lower value 0.877 | locus YJR075W, strain HOC1, stronger effect = lower value 0.981 | locus YKL009W, strain mrt4, stronger effect = lower value 0.979 | locus YKL068W, stronger effect = lower value 0.983 | locus YKL085W, strain MDH1 (second series), stronger effect = lower value 0.975 | locus YKL085W, strain MDH1, stronger effect = lower value 0.975 | locus YKR001C, strain vps1, stronger effect = lower value 0.996 | locus YLR039C, strain RIC1, stronger effect = lower value 0.988 | locus YLR058C, strain SHM2, stronger effect = lower value 0.988 | locus YLR102C, strain apc9, stronger effect = lower value 0.986 | locus YLR113W, strain HOG1, stronger effect = lower value 1.03 | locus YLR262C, strain YPT6, stronger effect = lower value 0.998 | locus YLR268W, strain sec22, stronger effect = lower value 0.986 | locus YLR330W, strain CHS5, stronger effect = lower value 0.993 | locus YLR342W, strain FKS1 (second series), stronger effect = lower value 1.07 | locus YLR371W, strain rom2, stronger effect = lower value 0.992 | locus YLR418C, strain cdc73, stronger effect = lower value 1.01 | locus YML016C, strain PPZ1, stronger effect = lower value 0.999 | locus YML032C, strain rad52, stronger effect = lower value 0.998 | locus YML124C, strain tub3, stronger effect = lower value 1 | locus YMR078C, strain ctf18, stronger effect = lower value 0.983 | locus YMR223W, strain ubp8, stronger effect = lower value 0.979 | locus YMR263W, strain SAP30, stronger effect = lower value 0.979 | locus YMR307W, strain GAS1, stronger effect = lower value 1.16 | locus YNL067W, strain RPL9B, stronger effect = lower value 0.96 | locus YNL153C, strain GIM3, stronger effect = lower value 0.981 | locus YNL183C, strain NPR1, stronger effect = lower value 0.879 | locus YNL233W, strain BNI4, stronger effect = lower value 0.986 | locus YNL250W, strain rad50, stronger effect = lower value 0.971 | locus YNL271C, strain bni1, stronger effect = lower value 0.992 | locus YNL298W, strain CLA4, stronger effect = lower value 0.99 | locus YNL307C, strain MCK1, stronger effect = lower value 0.985 | locus YNR052C, strain pop2, stronger effect = lower value 0.975 | locus YOL012C, strain htz1 0.968 | locus YOL147C, strain pex11, stronger effect = lower value 0.989 | locus YOR061W, strain CKA2, stronger effect = lower value 0.994 | locus YOR069W, strain VPS5, stronger effect = lower value 0.997 | locus YOR136W, strain idh2, stronger effect = lower value 0.98 | locus YOR144C, strain elg1, stronger effect = lower value 1.01 | locus YOR184W, strain ser1, stronger effect = lower value 1 | locus YOR231W, strain MKK1, stronger effect = lower value 0.991 | locus YOR316C, strain cot1, stronger effect = lower value 0.979 | locus YPL256C, strain CLN2, stronger effect = lower value 0.986 | locus YPR119W, strain clb2, stronger effect = lower value 0.981 | locus YPR141C, strain kar3, stronger effect = lower value 0.988 | locus YPR163C, strain tif3, stronger effect = lower value 1 | locus YPR167C, strain met16, stronger effect = lower value 0.991 | strain wtn01, stronger effect = lower value 1.01
